Active and inactive are the calls of the source. Rule for the calls: active = hit-call score of the fitted dose curve at least 0.9, where 1 is the maximum; inactive = score below 0.9.

What all share (settings): mRNA level, 48 h; actives raise or lower the signal
Read-out in experiment [1]: Lipase C (LIPC), LIPC (gene 3990)
The experiment is described as follows: LTEA_HepaRG_LIPC: Life Technologies and Expression Analysis (LTEA) Assay for Lipase C (LIPC) using HepaRG (AID 2283514). Summed up: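 HepaRG cells, 48 h after plating, treated in duplicate for 48 h in serum-free induction medium over 8 half-log concentrations from 100 uM, 0.5% DMSO. LIPC mRNA by TaqMan qRT-PCR normalized to ACTB/GAPDH/POLR2A; bidirectional fit versus DMSO.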

Read-out in experiment [2]: MicroRNA 122 (MIR122), gene 406906
The experiment is described as follows: LTEA_HepaRG_MIR122: Life Technologies and Expression Analysis (LTEA) Assay for MicroRNA 122 (MIR122) using HepaRG (AID 2283516). Note: the transcript read is the microRNA miR-122. Summed up: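 Differentiated human HepaRG cells were exposed 48 h in serum-free induction medium to eight half-log concentrations (top 100 uM, 0.5% DMSO). Transcript level was measured by TaqMan qRT-PCR, normalized to ACTB, GAPDH and POLR2A, and fitted bidirectionally versus DMSO.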

Read-out in experiment [3]: matrix metalloproteinase-10 (MMP10), MMP10 (gene 4319)
Description: LTEA_HepaRG_MMP10: Life Technologies and Expression Analysis (LTEA) Assay for matrix metalloproteinase-10 (MMP10) using HepaRG (AID 2283517). A digest of the protocol:
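Differentiated HepaRG cells in serum-free induction medium exposed 48 h in duplicate to 8-point half-log series up to 100 uM in 0.5% DMSO. mRNA quantified by qRT-PCR, normalised to ACTB, GAPDH, POLR2A; bidirectional fit versus DMSO.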

Read-out in another experiment: MYC, MYC (gene 4609)
The experiment is described as follows: LTEA_HepaRG_MYC: Life Technologies and Expression Analysis (LTEA) Assay for MYC using HepaRG (AID 2283518). A digest of the protocol:
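Expression changes were scored by TaqMan qRT-PCR with ACTB, GAPDH and POLR2A normalization. Cultures in serum-free induction medium received duplicate 8-point concentration series, highest 100 uM, for 48 h; DMSO (0.5%) served as baseline.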

Read-out in experiment [4]: matrix metalloproteinase-3 (MMP3), MMP3 (gene 4314)
The experiment is described as follows: LTEA_HepaRG_MMP3: Life Technologies and Expression Analysis (LTEA) Assay for matrix metalloproteinase-3 (MMP3) using HepaRG (AID 2283519). A digest of the protocol:
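HepaRG cells (~100,000/well) in serum-free induction medium were dosed in duplicate for 48 h with an 8-point half-log series from 100 uM, 0.5% DMSO. MMP3 mRNA was quantified by Fluidigm TaqMan qRT-PCR, normalized to three housekeeping genes.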

Read-out in experiment [5]: Paternally Expressed 10 (PEG10), PEG10 (gene 23089)
Description: LTEA_HepaRG_PEG10: Life Technologies and Expression Analysis (LTEA) Assay for Paternally Expressed 10 (PEG10) using HepaRG (AID 2283520). A digest of the protocol:
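Differentiated HepaRG cells, plated 48 h then switched to serum-free induction medium, were exposed in duplicate for 48 h to eight half-log concentrations topping at 100 uM in 0.5% DMSO. PEG10 mRNA was quantified by TaqMan qRT-PCR, normalised to ACTB, GAPDH and POLR2A.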

Read-out in experiment [6]: Phosphatase and tensin (PTEN), PTEN (gene 5728)
Description: LTEA_HepaRG_PTEN: Life Technologies and Expression Analysis (LTEA) Assay for Phosphatase and tensin (PTEN) using HepaRG (AID 2283523). A digest of the protocol:
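HepaRG cells, 48 h after plating, exposed in duplicate for 48 h in serum-free induction medium to 8 half-log concentrations up to 100 uM (0.5% DMSO). PTEN mRNA by qRT-PCR, normalized to ACTB, GAPDH, POLR2A; bidirectional fit versus DMSO.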

Read-out in experiment [7]: Nuclear factor NF-kappa-B p105 subunit (Homo sapiens) (UniProt P19838)
Description: LTEA_HepaRG_NFKB1: Life Technologies and Expression Analysis (LTEA) Assay for Nuclear Factor Kappa B Subunit 1 (NFKB1) using HepaRG (AID 2283521).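 Note: TaqMan qRT-PCR transcript normalised to ACTB GAPDH and POLR2A housekeeping genes.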 Summed up:
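Differentiated human HepaRG cells in serum-free induction medium with 0.5% DMSO were exposed for 48 h to eight half-log concentrations, top 100 uM, in duplicate. NFKB1 mRNA measured by Fluidigm TaqMan qRT-PCR, normalised to ACTB, GAPDH and POLR2A; bidirectional fit versus DMSO.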

Read-out in experiment [8]: Protein phosphatase 2A (PPP2R4), PTPA (gene 5524)
The experiment is described as follows: LTEA_HepaRG_PPP2R4: Life Technologies and Expression Analysis (LTEA) Assay for Protein phosphatase 2A (PPP2R4) using HepaRG (AID 2283522). A digest of the protocol:
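Differentiated HepaRG cells in serum-free induction medium were exposed in duplicate for 48 h to eight concentrations, top 100 uM with half-log dilutions, in 0.5% DMSO. PPP2R4 mRNA was quantified by TaqMan qRT-PCR, normalized to ACTB, GAPDH and POLR2A.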

Nuclear factor NF-kappa-B p105 subunit (Homo sapiens), sequence (P19838 whole entry, looked up): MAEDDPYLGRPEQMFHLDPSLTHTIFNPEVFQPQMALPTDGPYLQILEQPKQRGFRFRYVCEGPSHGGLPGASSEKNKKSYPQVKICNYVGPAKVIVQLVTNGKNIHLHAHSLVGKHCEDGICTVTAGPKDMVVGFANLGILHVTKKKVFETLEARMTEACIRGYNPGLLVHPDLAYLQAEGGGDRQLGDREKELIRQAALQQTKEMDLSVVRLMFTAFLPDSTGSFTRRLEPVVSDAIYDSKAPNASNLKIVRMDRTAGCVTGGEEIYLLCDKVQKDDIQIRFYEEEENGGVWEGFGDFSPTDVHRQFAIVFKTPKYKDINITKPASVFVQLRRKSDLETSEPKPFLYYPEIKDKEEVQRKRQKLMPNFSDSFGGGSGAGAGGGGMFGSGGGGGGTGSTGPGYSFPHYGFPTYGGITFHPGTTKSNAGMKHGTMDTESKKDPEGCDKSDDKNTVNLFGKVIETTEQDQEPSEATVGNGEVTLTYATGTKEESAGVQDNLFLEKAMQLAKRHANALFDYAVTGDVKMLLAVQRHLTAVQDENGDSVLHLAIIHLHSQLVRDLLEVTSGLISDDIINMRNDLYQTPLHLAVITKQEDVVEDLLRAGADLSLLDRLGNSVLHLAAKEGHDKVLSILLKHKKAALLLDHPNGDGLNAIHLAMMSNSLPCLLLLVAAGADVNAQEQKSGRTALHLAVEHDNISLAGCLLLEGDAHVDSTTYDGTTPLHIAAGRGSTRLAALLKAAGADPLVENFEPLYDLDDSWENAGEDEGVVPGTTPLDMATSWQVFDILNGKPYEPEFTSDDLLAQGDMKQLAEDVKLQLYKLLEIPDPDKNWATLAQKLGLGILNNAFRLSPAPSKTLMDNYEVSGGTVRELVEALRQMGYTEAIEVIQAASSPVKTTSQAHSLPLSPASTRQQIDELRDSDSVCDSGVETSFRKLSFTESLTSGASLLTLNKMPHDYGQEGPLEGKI

In the case of `COC(=O)CSc1cc(N=c2sc(=O)n3n2CCCC3)c(F)cc1Cl`, the outcome is “inactive” in experiment [1]; “inactive” in [2]; “inactive” in [3]; “inactive” in the experiment with MYC, MYC (gene 4609); “inactive” in [4]; “inactive” in [5]. For the same molecule, the molecule was called inactive in experiment [6].

What is called AC50 is the concentration at which the activity in the assay is half-maximal. With `O=C(Nc1ccc([N+](=O)[O-])cc1Cl)c1cc(Cl)ccc1O`, the AC50 is 4.31 µM (active) in experiment [1]; 3.43 µM (active) in experiment [3]; 2.28 µM (active) with MYC, MYC (gene 4609); 4.24 µM (active) in [4]; 1.99 µM (active) in experiment [5]; 4.53 µM (active) in experiment [6]. The molecule was classed as inactive in experiment [2] and in experiment [7].

For the molecule `COCCO`, the outcome in [1] is “inactive”; in experiment [2], “inactive”; in experiment [3], “inactive”; with MYC, MYC (gene 4609) it was “inactive”; in experiment [4] it was “inactive”; in [5], “inactive”. Also, the call in [6] was inactive.

For the molecule `CCCN(CCC)c1c([N+](=O)[O-])cc(C(F)(F)F)c(N)c1[N+](=O)[O-]`, the AC50 was 50 µM (active) in experiment [1]; 50 µM (active) with MYC, MYC (gene 4609); 17.4 µM (active) in experiment [5]. Also, the call in experiment [3], in experiment [4], in experiment [7] and in experiment [6] was inactive.

Take `CCOC(=O)NCCOc1ccc(Oc2ccccc2)cc1`: the half-maximal activity concentration (AC50) in experiment [1] is 89 µM (active); in [2], 75.3 µM (active); in experiment [3] it was 50 µM (active); with MYC, MYC (gene 4609), 79.9 µM (active); in [4], 50 µM (active); in experiment [5], 29 µM (active). The molecule was called inactive in experiment [7] and in [6].

With `CN(C)C(=O)Nc1ccc(Cl)c(Cl)c1`, the call in experiment [1], in [2], in [3], in experiment [4] and in experiment [6] was inactive. Moreover, the concentration at half-maximal activity (AC50) with MYC, MYC (gene 4609) was 68.8 µM (active); in experiment [5] it was 63.8 µM (active).

Consider `CCCCC(CC)CN1C(=O)C2C3C=CC(C3)C2C1=O` (centres undefined), for which the half-maximal activity concentration (AC50) is 88.2 µM (active) in experiment [1] and 1.98 µM (active) in experiment [5]. The outcome in experiment [2] was “inactive”; in [3], “inactive”; in the experiment with MYC, MYC (gene 4609), “inactive”; in experiment [4], “inactive”; in experiment [7] it was “inactive”; in [6], “inactive”.

`CCC(C)OC(=O)N1CCCCC1CCO` (centres undefined): the outcome in experiment [1] is “inactive”; in experiment [2], “inactive”; in experiment [3], “inactive”; in the experiment with MYC, MYC (gene 4609), “inactive”; in experiment [4], “inactive”; in [5], “inactive”. The result in experiment [7] and in experiment [6] was inactive.

As to `CCOC(=O)COc1cc(-n2ncc(C(F)(F)F)c(C)c2=O)c(F)cc1Cl`, the outcome in [1] is “inactive”; in [2], “inactive”; in experiment [3], “inactive”; with MYC, MYC (gene 4609), “inactive”; in experiment [4], “inactive”; in [5], “inactive”. In addition, in experiment [6], the result was inactive.

Consider `C#CCOC(=O)[C@@H](C)Oc1ccc(Oc2ncc(Cl)cc2F)cc1`, for which the outcome is “inactive” in experiment [1]; “inactive” in experiment [2]; “inactive” in [3]; “inactive” in the experiment with MYC, MYC (gene 4609); “inactive” in experiment [4]; “inactive” in [5]. The call in [6] was inactive.

Turning to `N[C@@H](Cc1cc(I)c(Oc2ccc(O)c(I)c2)c(I)c1)C(=O)O`, the results for the concentration at half-maximal activity (AC50) in experiment [1] and in experiment [5] were 72.3 µM (active) and 8.92 µM (active), respectively. For the same molecule, the outcome in experiment [2] is “inactive”; in experiment [3], “inactive”; with MYC, MYC (gene 4609), “inactive”; in experiment [4], “inactive”; in experiment [6], “inactive”.

In the case of `CCCOC(=O)c1ccc(C(=O)OCCC)nc1`, the outcome was “inactive” in experiment [1]; “inactive” in [2]; “inactive” in [3]; “inactive” with MYC, MYC (gene 4609); “inactive” in [4]; “inactive” in experiment [5]. In addition, the call in experiment [7] and in experiment [6] was inactive.

`CCCOC(=O)NCCCN(C)C`: the outcome in experiment [1] is “inactive”; in experiment [2] it was “inactive”; in experiment [3], “inactive”; with MYC, MYC (gene 4609) it was “inactive”; in experiment [4] it was “inactive”; in [5], “inactive”. Moreover, the outcome in experiment [8] and in experiment [6] was inactive.

Consider `CCN(CC)C(=O)c1cccc(C)c1`, for which the outcome in experiment [1] is “inactive”; in experiment [2], “inactive”; in experiment [3], “inactive”; with MYC, MYC (gene 4609), “inactive”; in experiment [4], “inactive”; in [5] it was “inactive”. For the same molecule, the call in [6] was inactive.

These data come from PubChem BioAssay (EPA / NIEHS).
